Screening results: PubChem BioAssay, National Center for Advancing Translational Sciences (NCATS)
GLS inh = qHTS for Inhibitors of Glutaminase (GLS) | GLS enzymatic activity, qHTS titration | Potency, µM (titrated, usually from 45.5 µM), hits mostly inhibitors | AID 624170, 2012 | 410,000 compounds, 0.21% hits
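Human kidney-isoform GLS in 45 mM KH2PO4 pH 8.2, 0.02% Tween-20, with compound, started with 1mM L-Glutamine (added stock). Glutamate oxidase/HRP/Amplex red coupled fluorescence read at start and after 30 min at RT.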
VDR inhibitor = Inhibitors of the vitamin D receptor (VDR): qHTS. Vitamin D3 receptor (Homo sapiens), P11473. VDR-SRC2-3 peptide fluorescence polarization, 2 h. Potency, µM, most hits filed as inhibitors. 400,000 compounds, 0.93% hits. AID 504847, 2011
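Signal is fluorescence polarization, reporting how far test compounds block the interaction of VDR with the SRC2-3 coregulator peptide after a 2 h room-temperature incubation.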
PI4K2A inh = qHTS for small molecular inhibitors of PI4K2A | purified PI4K2A, ADP-Glo luminescence, 1 h; active compounds read low | 420,000 compounds, 0.13% hits | Phosphatidylinositol 4-kinase type 2-alpha (Homo sapiens), Q9BTU6 | activity change, negative = inhibition, % at 76.9 µM; in the data active = activity change below about -50%; inconclusive = mostly about -30% to -49%
Target sequence (Q9BTU6 whole entry, looked up): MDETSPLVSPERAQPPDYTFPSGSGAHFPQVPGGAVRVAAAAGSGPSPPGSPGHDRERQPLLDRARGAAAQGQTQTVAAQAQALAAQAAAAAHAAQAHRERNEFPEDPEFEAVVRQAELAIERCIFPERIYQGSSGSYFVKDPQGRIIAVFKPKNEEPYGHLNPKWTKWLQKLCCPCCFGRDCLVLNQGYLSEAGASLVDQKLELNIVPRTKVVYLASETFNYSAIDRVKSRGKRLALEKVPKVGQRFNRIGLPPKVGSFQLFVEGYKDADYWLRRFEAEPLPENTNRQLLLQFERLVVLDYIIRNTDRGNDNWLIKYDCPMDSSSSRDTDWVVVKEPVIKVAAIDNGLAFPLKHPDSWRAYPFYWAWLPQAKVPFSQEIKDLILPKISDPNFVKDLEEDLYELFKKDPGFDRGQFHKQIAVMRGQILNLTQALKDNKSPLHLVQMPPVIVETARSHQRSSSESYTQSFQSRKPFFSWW
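In this quantitative HTS, ADP production by PI4K2A was quantified luminescently after 1 h at ambient temperature; 100 microM adenosine served as plate-quality control.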
PLK1 PBD block = qHTS for Inhibitors of PLK1-PDB (polo-like kinase 1 - polo-box domain): Primary Screen | Serine/threonine-protein kinase PLK1 (Homo sapiens), P53350 | Plk1 PBD binding of FITC phosphopeptide, fluorescence polarization | Potency, µM, hits mostly inhibitors | 360,000 compounds, 2.8% hits; also: series mostly up to about 57 µM; nearly all actives have a fitted effect of over 65% in size
GCN5L2 inh = qHTS Assay for Inhibitors of GCN5L2; Histone acetyltransferase KAT2A (Homo sapiens), Q92830; GCN5L2 HAT assay, ThioGlo1 CoA-SH fluorescence; Potency, µM (doses to about 58.9 µM), hits mostly inhibitors; 390,000 compounds, 0.21% hits
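qHTS, 1536-well. 20nM enzyme, pH 7.5 HEPES/EDTA/Tween-20 buffer; 15 min compound preinc., RT. Start: 75uM H3(1-25), 70uM AcCoA, 50uM ThioGlo1. Read Ex340/Em540 at t=0 (autofluorescence flag) and t=20 min.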
Hits are given with their value; – = inactive; ? = inconclusive; · = not tested or not shown; ! = repeats disagree; [ ] = another dose, or the depositor's remark. An excerpt weighted towards active compounds, which were near 3.1% of everything screened. Unless noted, calls follow the shape of the dose curve; as a rule, active = well fitted curve in the direction sought with a large enough effect; inconclusive = small, poorly fitted or top-dose-only effect, or another doubt; inactive = no such curve, though single readings can be large; an effect the other way counts as inactive or inconclusive.

SMILES	GLS inh	VDR inhibitor	PI4K2A inh	PLK1 PBD block	GCN5L2 inh
O=C1CCC[C@H]2C[C@H](NCc3ccccc3Cl)CC[C@]23CCCN13	·	·	–	·	·
O=C(O)c1cc(-c2ccco2)nn1-c1ccc(Cl)cc1	–	?	–	?	20µM
O=P(c1ccccc1)(c1ccccc1)c1nc(-c2ccc(Cl)cc2)oc1N1CCOCC1	–	?	–	24µM!	–
COc1ccc(Nc2ccccc2C(=O)O)cc1	–	–	–	–	–
CCOC(=O)N1CCN(C(=O)C[C@H]2C[C@@]3(C(=O)OC)C(=C[C@H](C(C)C)O[C@@H]3C3CC3)N(Cc3cccc4ccccc34)C2=O)CC1	·	·	–	·	·
O=C(Nc1ccccc1C(F)(F)F)c1c(F)cccc1Cl	–	–	–	30µM	–
Cc1cc2nc(-c3cccc(NC(=O)c4cccc5ccccc45)c3)oc2cc1C	–	–	–	·	–
S=C(NCC1CCCO1)Nc1ccc(Nc2ccccc2)cc1 (centres undefined)	–	–	–	?	–
N#CCCN1CCN(C(=S)c2ccc(-c3cccc(Cl)c3)o2)CC1	–	–	–	–	–
CCCC(C)c1nnc(NC(=O)C(=O)OCC)s1 (centres undefined)	–	?	–	11µM	–
O=C(CSc1nnc(-c2ccc(F)cc2)c2ccccc12)Nc1ccccc1	–	–	–	–	–
CC(C)CN1CN2Cc3cc(F)ccc3C2CS1(=O)=O (centres undefined)	·	·	–	·	·
C[C@H]1[C@@H](OC(=O)NCc2ccc(Cl)c(Cl)c2)CC[C@@]23CCCN2C(=O)CCC[C@@H]13	·	·	–	·	·
CNC(=S)N/N=C/c1ccc(C(C)C)cc1	?	–	–	3µM	·
FC(F)(F)c1nc(=S)c2ccccc2[nH]1	–	?	–	21µM	?
CC1=NN(c2ccccc2)C(=O)/C1=C\c1ccc(Br)s1	?	–	?	4.7µM	–
CC(=O)c1ccc(NC(=S)Nc2cccc3cnccc23)cc1	–	?	–	29.9µM	–
C[C@@](N)(C(=O)O)[C@@H]1C[C@@H]1C(=O)O	·	–	·	·	–
OCCN1CCCC12CCC(c1ccccc1)CC2 (centres undefined)	·	·	–	·	·
C/C(=N/Nc1ncc(Br)cn1)c1ccc(Br)cc1	?	?	–	4.74µM	–
CCOC(=O)N1CCC(n2c(=O)[nH]c3cc(Cl)ccc32)CC1	·	·	–	·	·
O=S(=O)(N/N=C/c1cccnc1)c1ccc(Cl)c(Cl)c1	–	?	–	13µM	–
Cn1c(=O)c2[nH]c(SCCN3CCCCC3)nc2n(C)c1=S	–	?	–	?	·
COC[C@H]1CCCN1c1cccc2c1S(=O)(=O)N(C1CC1)CC[C@@H](C)O2	·	·	–	·	·
CCOc1ccc(/C=C(\C#N)C(=O)Nc2sc3c(c2C(=O)OC)C(C(=O)OC)CC3)cc1OC (centres undefined)	–	20µM	–	·	?
SMILES	GLS inh	VDR inhibitor	PI4K2A inh	PLK1 PBD block	GCN5L2 inh
O=C(O)c1ccccc1NC(=O)c1ccccc1Nc1ccccc1	–	–	–	30µM	?
COc1ccc(Cl)cc1NC(=O)c1ncn(-c2ccccc2)n1	–	–	–	·	–
CN1/C(=C/C(=O)c2nc(S(C)(=O)=O)ncc2Cl)C(C)(C)c2ccccc21	–	50.1µM	–	?	–
Cc1ccc(/C=C/C(=O)NCCc2c[nH]c3ccccc23)o1	–	–	–	–	–
Cc1ccc2oc(C(=O)N3CCN(c4cccc(C)n4)CC3)c(C)c2c1	–	?	–	26.7µM	–
O=C1c2ccccc2C(=O)N1c1ccc2ncccc2c1	·	–	·	·	·
COc1ccc2c(c1)c[n+](C)c1c3cc(OC)c(OC)cc3ccc21	?	·	–	11.9µM	·
COc1cc(/C=N/n2c(-c3ccccc3)n[nH]c2=S)cc(OC)c1O	4.5µM	–	–	–	–
CC(=O)NC1Sc2ccccc2N=C1c1ccccc1 (centres undefined)	–	79µM	–	19µM	–
C=C1CCC(O)C/C1=C/C=C1\CCC[C@@]2(C)C(C(C)/C=C/C(C)C(C)C)CC[C@@H]12 (some centres undefined)	·	–	·	·	–
Cc1ccc(Sc2c(C)[nH]n(C(C)(C)C)c2=O)cc1	–	–	–	–	–
N#C/C(=C\c1ccc(O)c(O)c1)C(=O)Nc1ccccc1	–	12.6µM!	–	–	–
Cc1cc2nc(-c3cccnc3SCC(=O)NCc3ccco3)[nH]c2cc1C	–	–	–	–	–
O=C(Nc1ccccc1)C1C2/C=C\CCCCC21 (centres undefined)	–	–	–	26.7µM	–
CCCCn1c(C)cc2c(c1=O)C1O[C@](c3ccsc3)(Cc3cc(OC)c(OC)cc31)O2	·	·	·	·	–[12.7 µM]
Cc1ccc([N+](=O)[O-])cc1S(=O)(=O)Nc1ccc(O)c(Sc2ncn[nH]2)c1	–	–	–	?	–
CCOC(=O)C1=C(C)N=c2s/c(=C/c3ccc(OCC(=O)O)c(OC)c3)c(=O)n2C1c1ccc(Cl)cc1 (centres undefined)	?	?	–	–	·
Cc1coc2c1C(=O)C(=O)c1c-2ccc2c1CCCC2(C)C	–	28.2µM	–	?	28.2µM
Clc1ccc(CO/N=C2\CCCc3nonc32)cc1	?	?	–	21µM	–
O=[N+]([O-])c1ccc(C[n+]2cccc3ccc4cccnc4c32)cc1	?	79.4µM	–	9.47µM	–
CCCNC(=O)Cn1c(SCc2ccccc2C)nc2ccncc21	·	–	·	·	·
CC(C)CNC(=O)c1cccc(NC(=O)CSc2ccccc2)c1	–	–	–	–	–
N[C@@H](CSCCCO)C(=O)O	–	–	–	·	–
COCCNC(=O)/C(C#N)=C/c1ccc(OC(=O)c2cccs2)c(OC)c1	–	71µM	–	–	–
CN(Cc1ccco1)c1cc(-c2ccoc2)ncn1	·	28µM	·	·	32µM
Fc1ccccc1-n1[nH]nnc1=S	–	44.7µM	–	?	·
